According to PubChem BioAssay (Tox21):
Records with an inconclusive call do not appear. A call without a number means that no potency is given here. The source made the active and inactive calls. Calls follow the shape of the dose curve; as a rule, active = well fitted cell-killing curve with a large enough effect in the repeat runs; inconclusive = weak or mixed curves, or effect the other way; inactive = no such curve, though single readings can be large or run the other way.

Assay: qHTS assay for identifying genotoxic compounds that show differential cytotoxicity against isogenic chicken DT40 cell lines with known DNA damage response pathways - wild type cell line (AID 743012); also: nearly all actives have a fitted effect of over 60% in size
Settings: DT40 wild type chicken cells viability, CellTiter-Glo, 40 h; series mostly up to 68.4 µM
Text: U.S. Tox21 Program National Center for Advancing Translational Sciences [NCATS] NIH Chemical Genomics Center [NCGC] U.S. Environmental Protection Agency [EPA] National Institutes of Environmental Health Sciences [NIEHS] National Toxicology Program [NTP] U.S. Food and Drug Administration [FDA] Tox21 Assay Overview: DNA repair pathways play a critical role in cellular homeostasis by repairing DNA damage induced by endogenous processes and xenobiotics. Isogenic chicken DT40 cell lines deficient in different DNA repair pathways can be used to identify genotoxic compounds and aid in characterizing the nature of the DNA damage induced. Two DNA repair-deficient cell lines with disrupted genes, Rad54/Ku70 or Rev3, were used to screen the Tox21 10K compound library. Possible genotoxicity was based on the presence of a significant increase in cytotoxicity in one or more of the DNA repair-deficient cell lines compared to that observed in the parental DNA repair-proficient cell line. CellTiter Glo viability assay (Promega, Madison, WI) was used to measure cell viability in these cells after compound treatment. This assay includes the data from the wild type cell line.
Tox21 Assay Protocol Summary: 300 DT40 wild type cells in 5 uL/well were dispensed into white, solid-bottom 1536-well plates using a Multidrop Combi (ThermoFisher Scientific, Waltham, MA) dispenser. After the assay plates were incubated at 37 C/5% CO2 for approximately 0.5 hour, 23 nL of compounds dissolved in DMSO, positive controls or DMSO only was transferred into the assay plate by a pintool work station (Kalypsys, San Diego, CA). The assay plates were incubated at 37 C/5% CO2 for 40 hours. After 5 uL per well of CellTiter-Glo reagent was added into each well of the assay plates, the plates were incubated for 30 min at room temperature and the luminescence intensity of the plates was measured using a ViewLux (PerkinElmer, Shelton, CT) plate reader.
Potency is read from the fitted curve at half-maximal effect.

Structure (SMILES) | Potency
O=Cc1cccc(Br)c1 | inactive
CC(C)(C)OC(=O)c1cccc(N)c1 | inactive
CC1=NN(c2cccc(S(=O)(=O)O)c2)C(=O)C1 | inactive
C[C@H]1C[C@H]2[C@@H]3CCC4=CC(=O)C=C[C@]4(C)[C@H]3C(=O)C[C@]2(C)[C@@]1(O)C(=O)CO | inactive
CC(=O)N[C@H]1[C@H]([C@H](O)[C@H](O)CO)OC(C(=O)O)=C[C@@H]1N=C(N)N | inactive
O=C(O)Cc1csc(-c2ccc(Cl)cc2)n1 | inactive
CC(=O)O[C@@]12CO[C@@H]1C[C@H](O)[C@@]1(C)C(=O)[C@H](O)C3=C(C)[C@@H](OC(=O)[C@H](O)[C@@H](NC(=O)OC(C)(C)C)c4ccccc4)C[C@@](O)([C@@H](OC(=O)c4ccccc4)[C@H]21)C3(C)C | 0.0017 µM (active)
CC(N)C12CC3CC(CC(C3)C1)C2 (stereo not given) | inactive
CC(C)(CCC(=O)O)C(=O)O | inactive
CC(=O)C1CCCCC1=O (stereo not given) | inactive
C[N+]1(C)CCCC(OC(=O)C(O)(c2ccccc2)c2ccccc2)C1 (stereo not given) | inactive
Cc1ncc([C@@H](CCCCCCc2ccc3c(n2)NCCC3)CC(=O)O)cn1 | inactive
CCCCc1nc(Cl)c(CO)n1Cc1ccc(-c2ccccc2-c2nn[nH]n2)cc1 | inactive
C=CCCCCCCCCC(=O)OCC | inactive
CC12CCC(C(=O)C1=O)C2(C)C (stereo not given) | inactive
NC(=O)N1c2ccccc2CC(=O)c2ccccc21 | 5.96 µM (active)
CC1CCC(CO)CC1 (stereo not given) | inactive
CCNS(=O)(=O)c1ccc(C)cc1 | inactive
C[C@H]1[C@H](NC(=O)/C(=N/OC(C)(C)C(=O)O)c2csc(N)n2)C(=O)N1S(=O)(=O)O (stereo in doubt) | inactive
CN(C)CCN(C)CCN(C)C | inactive

Structure (SMILES) | Potency
CC[N+](C)(CC)CCOC(=O)C1c2ccccc2Oc2ccccc21 | inactive
CC(=O)Oc1cccc(C)c1 | inactive
NC(CCC(=O)O)C(=O)O (stereo not given) | inactive
CC1(C)[C@@H]2CC[C@@]1(C)[C@H](O)C2 | inactive
CCCCN1C=CN(C)C1 | inactive
O=S(=O)(O)c1cccc2ccccc12 | inactive
NO | inactive
O=C1CCCCCCCCCCCCCCO1 | inactive
Cc1c(N)c(=O)n(-c2ccccc2)n1C | inactive
C[N+]1(CC2COC(c3ccccc3)(c3ccccc3)O2)CCCCC1 (stereo not given) | 26.6 µM (active)
COc1ccccc1OCC1CNC(=O)O1 (stereo not given) | inactive
CCCCCCCC1CCCC1=O (stereo not given) | inactive
N[C@H](C(=O)O)[C@@H](O)c1ccc(O)c(O)c1 | 13.3 µM (active)
CCCn1cc[n+](C)c1C | inactive
CCOCC(C)O (stereo not given) | inactive
COc1ccnc(CS(=O)c2nc3cc(OC(F)F)ccc3[nH]2)c1OC (stereo not given) | inactive
C=COCC1CCC(COC=C)CC1 (stereo not given) | inactive
CCCCOCCOC(=O)CCCCCCCCC(=O)OCCOCCCC | inactive
CCCCOCCOC(=O)COc1cc(Cl)c(Cl)cc1Cl | inactive
C1CCC2=NCCCN2CC1 | inactive
